Data published in PubChem BioAssay (NCATS).
Results filed as inconclusive are left out. The source made the active and inactive calls. The call rests on the fitted dose curve; in most records, active means well fitted inhibition curve with a large enough effect; inconclusive means small, poorly fitted or top-dose-only effect; inactive means flat fitted curve, though single readings scatter.

tested on: CRL-7250; experiment: qHTS assay to identify novel small-molecules to repurpose for Merkel cell carcinoma treatment (AID 1296009); details: MCC and control cell lines, CellTiter-Glo viability, 72 h; at 44.8 µM (top of the series) unless noted; further: nearly all actives have a fitted effect of over 60% in size
How it was run: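 72 hr, 37 degree celsius; NPC 8-pt / MIPE 11-pt dose response; compound pinned in DMSO; CellTiter-Glo, 10 min RT, luminescence; normalized to no-cell and DMSO controls.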

**Q.** `O=C(O)c1cn(C2CC2)c2cc(Cl)c(F)cc2c1=O` was tested. Which outcome did it give?
**A.** inactive

**Q.** Which outcome does the source give for `Cc1nc2sccn2c(=O)c1CCN1CCC(=C(c2ccc(F)cc2)c2ccc(F)cc2)CC1` here?
**A.** inactive

**Q.** With `N#Cc1cc(NC(=O)C(=O)O)c(Cl)c(NC(=O)C(=O)O)c1` as the compound, how does the outcome read?
**A.** inactive

**Q.** Which outcome does the source give for `Cc1cc(C(C)(C)C)c(O)c(C)c1CC1=NCCN1` here?
**A.** inactive

**Q.** `CCN(CC)C(=O)N1CCN(C)CC1` was tested. Which outcome did it give?
**A.** inactive

**Q.** For `CC(C)(C)c1ccc(C(=O)CCCCl)cc1`, which outcome is on record?
**A.** inactive

**Q.** `Clc1ccc(C(Cn2ccnc2)OCc2ccc(Sc3ccccc3)cc2)c(Cl)c1` (stereo not given) was tested. Which outcome did it give?
**A.** inactive

**Q.** For `Cc1cccc(C)c1NC(=O)C(C)N` (stereo not given), which outcome is on record?
**A.** inactive

**Q.** `CCOC(=O)OC(C)OC1=C(C(=O)Nc2ccccn2)N(C)S(=O)(=O)c2ccccc21` (stereo not given) was tested. Which outcome did it give?
**A.** inactive

**Q.** How did the outcome turn out when `O=c1[nH]c2cc(C(F)(F)F)c(N3CCOCC3)cc2n(CP(=O)(O)O)c1=O` was run?
**A.** inactive

**Q.** For `CC(C)(C)c1ccc(C(O)CCCN2CCC(C(O)(c3ccccc3)c3ccccc3)CC2)cc1` (stereo not given), which outcome is on record?
**A.** inactive

**Q.** With `CC(=O)NC(Cc1ccccc1)C(=O)O` (stereo not given) as the compound, how does the outcome read?
**A.** inactive [at 92 µM]

**Q.** `CCCCCCCCCCCCCCCCC(C(=O)O)C(O)(CC(=O)O)C(=O)O` (stereo not given) was tested. Which outcome did it give?
**A.** inactive

**Q.** For `CSc1ccc(/C=C2/C(C)=C(CC(=O)O)c3cc(F)ccc32)cc1`, which outcome is on record?
**A.** inactive

**Q.** With `C[C@]12CC[C@@H]3c4ccc(O)cc4CC[C@H]3[C@@H]1CCC2=O` as the compound, how does the outcome read?
**A.** inactive

**Q.** For `CN(C)C/C=C(/c1ccc(Br)cc1)c1cccnc1`, which outcome is on record?
**A.** inactive

**Q.** With `O=C(NCC1CN(c2ccc(N3CCOCC3=O)cc2)C(=O)O1)c1ccc(Cl)s1` (stereo not given) as the compound, how does the outcome read?
**A.** inactive

**Q.** With `CCCCOc1cc(C(=O)OCCN(CC)CC)ccc1N` as the compound, how does the outcome read?
**A.** inactive

**Q.** With `Cc1cn([C@H]2C[C@H](F)[C@@H](CO)O2)c(=O)[nH]c1=O` as the compound, how does the outcome read?
**A.** inactive

**Q.** With `O=C(O)CCC(=O)c1ccc(-c2ccccc2)cc1` as the compound, how does the outcome read?
**A.** inactive

**Q.** How did the outcome turn out when `CCCC(=O)OC[C@@H](OC(=O)CCC)[C@@H](OC(=O)CCC)[C@H](Cn1c2nc(=O)[nH]c(=O)c-2nc2cc(C)c(C)cc21)OC(=O)CCC` was run?
**A.** inactive

**Q.** With `CN1CCCCC1CCN1c2ccccc2Sc2ccc(S(C)=O)cc21` (stereo not given) as the compound, how does the outcome read?
**A.** inactive

**Q.** For `c1ccc2c(c1)CCc1ccccc1N2`, which outcome is on record?
**A.** inactive

**Q.** For `CN1[C@@H]2CC[C@H]1CC(OC(=O)c1c[nH]c3ccccc13)C2` (stereo not given in full), which outcome is on record?
**A.** inactive

**Q.** How did the outcome turn out when `OC(CCN1CCCCC1)(c1ccccc1)C1CC2C=CC1C2` (stereo not given) was run?
**A.** inactive

**Q.** Which outcome does the source give for `CCN(CCCc1ccccc1)CCCc1ccccc1` here?
**A.** inactive

**Q.** Which outcome does the source give for `CCOc1ccccc1C(N)=O` here?
**A.** inactive

**Q.** Which outcome does the source give for `Cc1ccc(Nc2c(F)cccc2Cl)c(CC(=O)O)c1` here?
**A.** inactive

**Q.** With `CCOc1cc(N)c(Cl)cc1C(=O)NCC1CN(Cc2ccc(F)cc2)CCO1` (stereo not given) as the compound, how does the outcome read?
**A.** inactive

**Q.** How did the outcome turn out when `O=C(O)Cn1c(C(=O)Nc2nc(-c3ccccc3Cl)cs2)cc2ccccc21` was run?
**A.** inactive

**Q.** How did the outcome turn out when `O=C(OCC(COC(=O)c1cccnc1)(COC(=O)c1cccnc1)COC(=O)c1cccnc1)c1cccnc1` was run?
**A.** inactive

**Q.** Which outcome does the source give for `CC(C)Cn1cnc2c1c(=O)n(C)c(=O)n2C` here?
**A.** inactive

**Q.** Which outcome does the source give for `CCCOC(=O)c1ccc(N)cc1` here?
**A.** inactive

**Q.** Which outcome does the source give for `O=c1ccc2ccccc2o1` here?
**A.** inactive

**Q.** For `O=C(O)C1CCC1`, which outcome is on record?
**A.** inactive
